# Data: article PMC11062922 (Nature Chemical Biology, 2023)
# Where two headings read alike, the source gives them in different places.
# What was measured:
# PIK3C2A = tested on: PIK3C2A; set-up: species or system human, MV4-11 + K-562 + COLO205 + SK-N-BE2 + OVCAR-8; conditions: read-out: apparent Kd; compound concentrations: 100 nM and 1000 nM (sheet 'Samples'), CATDS: 5.6745724082573501E-2; n = 1
# PIK3C2B = tested on: PIK3C2B; set-up: species or system human, MV4-11 + K-562 + COLO205 + SK-N-BE2 + OVCAR-8; conditions: read-out: apparent Kd; compound concentrations: 100 nM and 1000 nM (sheet 'Samples'), CATDS: 8.3411679268076702E-2; n = 1
# PRKD1 = tested on: PRKD1; set-up: species or system human, MV4-11 + K-562 + COLO205 + SK-N-BE2 + OVCAR-8; conditions: read-out: apparent Kd; compound concentrations:100 nM and 1000 nM (sheet 'Samples'); n = 1
# PRKCI = tested on: PRKCI; set-up: species or system human, MV4-11 + K-562 + COLO205 + SK-N-BE2 + OVCAR-8; conditions: read-out: apparent Kd; compound concentrations:100 nM and 1000 nM (sheet 'Samples'); n = 1
# STK26 = tested on: STK26; set-up: species or system human, MV4-11 + K-562 + COLO205 + SK-N-BE2 + OVCAR-8; conditions: read-out: apparent Kd; compound concentrations: 100 nM and 1000 nM (sheet 'Samples'), CATDS: 0.52714165558765103; n = 1
# RPS6KB1 = tested on: RPS6KB1; set-up: species or system human, MV4-11 + K-562 + COLO205 + SK-N-BE2 + OVCAR-8; conditions: read-out: apparent Kd, n = 1
# Q6ZSR9 = Q6ZSR9 (human, UniProt Q6ZSR9); set-up: species or system MV4-11 + K-562 + COLO205 + SK-N-BE2 + OVCAR-8; conditions: read-out: apparent Kd, n = 1
# Q6ZSR9, sequence (Q6ZSR9 whole entry, looked up): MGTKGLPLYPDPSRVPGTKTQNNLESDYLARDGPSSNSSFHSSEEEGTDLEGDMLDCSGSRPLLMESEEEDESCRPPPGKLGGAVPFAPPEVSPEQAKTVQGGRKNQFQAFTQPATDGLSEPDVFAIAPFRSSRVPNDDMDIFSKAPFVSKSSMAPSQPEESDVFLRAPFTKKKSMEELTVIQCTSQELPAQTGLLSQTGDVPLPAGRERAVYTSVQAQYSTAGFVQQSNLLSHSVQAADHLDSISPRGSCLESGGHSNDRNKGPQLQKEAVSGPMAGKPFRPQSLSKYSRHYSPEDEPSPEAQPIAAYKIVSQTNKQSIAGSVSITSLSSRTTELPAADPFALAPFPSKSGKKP
# PLK1 = tested on: PLK1; set-up: species or system human, MV4-11 + K-562 + COLO205 + SK-N-BE2 + OVCAR-8; conditions: read-out: apparent Kd, compound concentrations: 100 nM and 1000 nM (sheet 'Samples'), n = 1
# RIOK2 = tested on: RIOK2; set-up: species or system human, MV4-11 + K-562 + COLO205 + SK-N-BE2 + OVCAR-8; conditions: read-out: apparent Kd, compound concentrations: 100 nM and 1000 nM (sheet 'Samples'), n = 1
# TAOK1 = tested on: TAOK1; set-up: species or system human, MV4-11 + K-562 + COLO205 + SK-N-BE2 + OVCAR-8; conditions: read-out: apparent Kd; compound concentrations: 100 nM and 1000 nM (sheet 'Samples'), CATDS: 1; n = 1
# ACOX1 = conditions: read-out: apparent Kd, n = 1
# AKT3 = conditions: read-out: apparent Kd, n = 1
# BTK = conditions: read-out: apparent Kd, n = 1
# CDC42 = conditions: read-out: apparent Kd, n = 1
# CDK7 = conditions: read-out: apparent Kd, n = 1
# MAP3K2 = conditions: read-out: apparent Kd, n = 1
# PIK3CD = conditions: read-out: apparent Kd, n = 1
# PRKX;PRKY = conditions: read-out: apparent Kd, n = 1
# STK16 = conditions: read-out: apparent Kd, n = 1
# TTN = conditions: read-out: apparent Kd, n = 1
# [1] = compound concentrations:100 nM and 1000 nM (sheet 'Samples')
# [2] = compound concentrations:100 nM and 1000 nM (sheet 'Lestaurtinib' of Supplementary Table 1),run:Lestaurtinib_02339_R2,Plate:MR001
# [3] = compound concentrations:100 nM and 1000 nM (sheet 'Lestaurtinib' of Supplementary Table 1),run:Lestaurtinib_02422_R1,Plate:MR006
# [4] = compound concentrations:100 nM and 1000 nM (sheet 'Lestaurtinib' of Supplementary Table 1),run:Lestaurtinib_02487_R1,Plate:MR012
# [5] = compound concentrations:100 nM and 1000 nM (sheet 'Lestaurtinib' of Supplementary Table 1),run:Lestaurtinib_02443_R3,Plate:MR009
compound,measurement,setting,value
Nc1ncc(-c2ccc3nccc(-c4ccncc4)c3c2)cc1S(=O)(=O)N1CCCCC1 [GSK1693850A],potency estimated from few doses,PIK3C2A,2320 nM
same,potency estimated from few doses,PIK3C2B,483 nM
Cc1cccc(-c2nc(Nc3ccc4c(cnn4C)c3)c3ccccc3n2)n1 [GW876731X],potency estimated from few doses,PRKD1,92.8 nM
CCn1c(-c2nonc2N)nc2ccccc21 [SB-693162],potency estimated from few doses,PRKCI,2410 nM
Cn1ccc(-c2cccc(Nc3ccnc4cc(-c5nccs5)ccc34)c2)n1 [GW525701_KCGS],potency estimated from few doses,STK26,1370 nM
Nc1nonc1-c1nc2cnccc2n1C1CC1 [SB-736302],potency estimated from few doses,"RPS6KB1; compound concentrations: 100 nM and 1000 nM (sheet 'Samples'), CATDS: 0.26812352090996999",794 nM
CCn1c(-c2nonc2N)nc2cnc(Oc3cccc(NC(=O)c4ccc(N(C)C)cc4)c3)cc21 [GSK248233A],potency estimated from few doses,Q6ZSR9; [1],2120 nM
same,potency estimated from few doses,RPS6KB1; [1],978 nM
COc1cc2ncn(-c3cc(OCC4CCCO4)c(C(N)=O)s3)c2cc1OC (centres unmarked) [GSK204607A],potency estimated from few doses,PLK1; CATDS: 0.33403432138317102,838 nM
COc1ccc2ncn(-c3cc(O[C@H](C)c4ccccc4C(F)(F)F)c(C(N)=O)s3)c2c1 [GSK317315A],potency estimated from few doses,PLK1; CATDS: 0.88975940081611404,128 nM
same,potency estimated from few doses,RIOK2; CATDS: 0.34769297632871299,1940 nM
COC[C@H](NC1=NC(=O)/C(=C/c2ccc3ncccc3c2)S1)c1ccccc1 [RO4595946-000],potency estimated from few doses,"Q6ZSR9; compound concentrations: 100 nM and 1000 nM (sheet 'Samples'), CATDS: 1",1580 nM
Cl.c1ccc(Oc2ccc(Nc3ncc(-c4ccccc4)o3)cc2)cc1 [GW641155A],potency estimated from few doses,RIOK2; CATDS: 1,2140 nM
Cc1nnc(-c2ccc(C)c(-c3ccc(C(=O)Nc4ccc(NS(C)(=O)=O)cc4)cc3)c2)o1 [GW702865X],potency estimated from few doses,TAOK1,1620 nM
O=C(NCCNc1ccnc(Nc2ccc(F)cc2)n1)Nc1ccc2c(c1)OCO2 [GSK1379882A],potency estimated from few doses,TAOK1,1250 nM
Lestaurtinib,potency estimated from few doses,"ACOX1; compound concentrations:100 nM and 1000 nM (sheet 'Lestaurtinib' of Supplementary Table 1),run:Lestaurtinib_02364_R2,Plate:MR002",1360 nM
same,potency estimated from few doses,"ACOX1; compound concentrations:100 nM and 1000 nM (sheet 'Lestaurtinib' of Supplementary Table 1),run:Lestaurtinib_02624_R1,Plate:MR020",1670 nM
same,potency estimated from few doses,AKT3; [2],1910 nM
same,potency estimated from few doses,"AKT3; compound concentrations:100 nM and 1000 nM (sheet 'Lestaurtinib' of Supplementary Table 1),run:Lestaurtinib_03172_R3,Plate:MR031",1540 nM
same,potency estimated from few doses,BTK; [3],760 nM
same,potency estimated from few doses,BTK; [4],385 nM
same,potency estimated from few doses,"CDC42; compound concentrations:100 nM and 1000 nM (sheet 'Lestaurtinib' of Supplementary Table 1),run:Lestaurtinib_02437_R1,Plate:MR007",1440 nM
same,potency estimated from few doses,"CDC42; compound concentrations:100 nM and 1000 nM (sheet 'Lestaurtinib' of Supplementary Table 1),run:Lestaurtinib_02765_R3,Plate:MR026",1440 nM
same,potency estimated from few doses,CDK7; [4],132 nM
same,potency estimated from few doses,"CDK7; compound concentrations:100 nM and 1000 nM (sheet 'Lestaurtinib' of Supplementary Table 1),run:Lestaurtinib_02496_R2,Plate:MR013",1590 nM
same,potency estimated from few doses,MAP3K2; [2],2130 nM
same,potency estimated from few doses,MAP3K2; [5],2170 nM
same,potency estimated from few doses,PIK3CD; [2],190 nM
same,potency estimated from few doses,"PIK3CD; compound concentrations:100 nM and 1000 nM (sheet 'Lestaurtinib' of Supplementary Table 1),run:Lestaurtinib_02577_R3,Plate:MR016",12.4 nM
same,potency estimated from few doses,PRKX;PRKY; [5],1430 nM
same,potency estimated from few doses,"PRKX;PRKY; compound concentrations:100 nM and 1000 nM (sheet 'Lestaurtinib' of Supplementary Table 1),run:Lestaurtinib_02896_R3,Plate:MR030",2210 nM
same,potency estimated from few doses,STK16; [3],1430 nM
same,potency estimated from few doses,"STK16; compound concentrations:100 nM and 1000 nM (sheet 'Lestaurtinib' of Supplementary Table 1),run:Lestaurtinib_03260_R1,Plate:MR033",1340 nM
same,potency estimated from few doses,"TTN; compound concentrations:100 nM and 1000 nM (sheet 'Lestaurtinib' of Supplementary Table 1),run:Lestaurtinib_02364_R1,Plate:MR002",1910 nM
same,potency estimated from few doses,"TTN; compound concentrations:100 nM and 1000 nM (sheet 'Lestaurtinib' of Supplementary Table 1),run:Lestaurtinib_02606_R2,Plate:MR019",737 nM
